Measured values as given in PubChem BioAssay.

Assay: reversal of MRP1-mediated doxorubicin resistance, pilot screen, H69AR cells, doxorubicin co-treatment (AID 601)
Conditions: H69AR cells + 2 uM doxorubicin, CellTiter-Glo, 72 h; measured here: viability with 2 uM doxorubicin; at 10 µM; stronger effect = lower value
`Cc1cccc2c(=O)oc(-c3ccc4c(c3)C(=O)N(CC3CCCO3)C4=O)nc12` (stereo not given) gave a viability of 92.8%.
`CC(=O)NC(C)C(=O)OCc1ccc(Cl)cc1Cl` (stereo not given) showed a viability of 95.2%.
In the case of `CC1CCCC(C)N1C(=O)CSc1nnc(-c2cccs2)o1` (stereo not given), the viability is reported as 96.8%.
For `CC(C)N(C(=O)N1CCC(c2nc(-c3ccncc3)no2)CC1)C(C)C`, the viability was 106%.
`COc1ccccc1NC(=O)N(Cc1ccco1)Cc1cc2cccc(C)c2[nH]c1=O` showed a viability of 74.7%.
In the case of `NC(CO)C(=O)NNCc1ccc(O)c(O)c1O` (stereo not given), the viability is reported as 90.5%.
Compound `Cc1csc(NC(=O)Nc2cccc(Cl)c2)n1` has a viability of 90%.
In the case of `CCCCOc1ccccc1C1C(C(N)=O)=C(C)Nc2nnnn21` (stereo not given), the viability is reported as 86.6%.
`CC(C)Oc1cc2oc(=O)c3c(c2cc1Cl)CCC3` gave a viability of 78.6%.
In the case of `Cc1cccc(C)c1OCC(=O)Nc1cccc(NC(=O)c2ccco2)c1`, the viability is reported as 83.1%.
Work on `CCOC(=O)c1cnc2c(OC)cccc2c1N1CCN(c2ccc(OC)cc2)CC1` yielded a viability of 58.7%.
Compound `CC(C)CCNC(=O)C(C)N(Cc1ccc(F)cc1)C(=O)c1ccc(CN2CCCCC2)o1` (stereo not given) has a viability of 95.5%.
Work on `CCn1nc(C(=O)O)c(=O)c2cc3c(cc21)OCO3` yielded a viability of 99.3%.
Work on `CC(=O)O[C@H]1C[C@@H]2CC[C@@H]3[C@H](CC[C@@]4(C)[C@H]3C[C@H]([N+]3(C)CCCCC3)[C@@H]4OC(C)=O)[C@@]2(C)C[C@@H]1[N+]1(C)CCCCC1` yielded a viability of 99.3%.
Work on `COc1ccc(S(=O)(=O)Nc2cccc(C)n2)c2ccccc12` yielded a viability of 86.2%.
Work on `COC(=O)[C@H](C)NC(=O)Nc1cccc(C(F)(F)F)c1` yielded a viability of 95.7%.
`Cc1cc2c(c(=O)n1C)C(Cc1ccccc1)C(C#N)=C(N)O2` (stereo not given) gave a viability of 85.6%.
With `Cn1c(-c2ccc(F)cc2)cnc1SCC(=O)Nc1ccccc1N1CCOCC1` the viability was 88.8%.
Work on `CCCNC(=O)NC1C(NC(=O)NCCC)N(C)C(=O)N1C` (stereo not given) yielded a viability of 90.7%.
`C=CCN(CC=C)C(=O)Nc1cc(Cl)ccc1OC` showed a viability of 96.9%.
`COc1cccc(NC(=O)C2CCCN2C(=O)Nc2cccc(F)c2)c1` (stereo not given) gave a viability of 94%.
In the case of `Nc1nc(-c2ccc(Br)s2)c(Br)s1`, the viability is reported as 84.5%.
Work on `COc1ccc(CCNC(=O)CCN2C(=O)C3CC=CCC3C2=O)cc1OC` (stereo not given) yielded a viability of 92.8%.
In the case of `CC[C@H](C)C(=O)O[C@H]1C[C@@H](C)C=C2C=C[C@H](C)[C@H](CC[C@@H]3C[C@@H](O)CC(=O)O3)[C@H]21`, the viability is reported as 78.7%.
Compound `COc1cccc(-c2cc(C(=O)Nc3c(C)nn(Cc4ccccc4)c3C)no2)c1` has a viability of 89.5%.
In the case of `CCn1c(SCC(=O)NC)nnc1C(C)C`, the viability is reported as 85.8%.
In the case of `Cn1c(=O)c2c(nc(NCCCO)n2Cc2cccc(Br)c2)n(C)c1=O`, the viability is reported as 85.4%.
In the case of `COc1cc(NC(=O)CSCc2cnn(-c3ccccc3)c2-n2cccc2)cc(OC)c1`, the viability is reported as 75.3%.
For `COc1ccc(-n2ncc3c(NCc4ccc5c(c4)OCO5)ncnc32)cc1`, the viability was 17.4%.
In the case of `CCN(CC(=O)Nc1ccc2c(c1)CCC2)Cc1nc2ccccc2c(=O)[nH]1`, the viability is reported as 85.2%.
Work on `COc1ccccc1OCCOCCn1cnc2ccccc2c1=O` yielded a viability of 91.1%.
In the case of `Cc1cn2c(-c3ccncc3)nnc2s1`, the viability is reported as 92.7%.
`c1ccc2c(SCc3cn4cccnc4n3)ncnc2c1` gave a viability of 78%.
With `Cc1cnc(NC(=O)CSc2nnc(-c3ccccc3)n2Cc2ccccc2)s1` the viability was 85.8%.
For `C=CCN1C(=O)CS/C1=C(\C#N)S(=O)(=O)c1ccc(C)cc1`, the viability was 88.2%.
`Cc1cc(C)n2nc(SCC(=O)N(C)Cc3ccccc3)nc2n1` gave a viability of 102%.
For `COc1ccc2nc(S(=O)Cc3ncc(C)c(OC)c3C)[nH]c2c1` (stereo not given), the viability was 94.1%.
`O=C(O)c1cccc(COCC(F)(F)C(F)F)c1` gave a viability of 95.9%.
`Cc1ccc(S(=O)(=O)N2CCN(C(=O)N3CCOCC3)C2C)cc1` (stereo not given) gave a viability of 103%.
Compound `CCOc1ccc(NC(=O)CC2NCCNC2=O)cc1` (stereo not given) has a viability of 92.8%.
